Where “and” joins values, the source holds several entries; their conditions need not be identical. Equal values may be shown once. A number with no mark means an inactive call.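 How the source made its calls: active means compounds whose GFP signal falls below 65% of the DMSO control level; inconclusive means fewer than 70 yeast cells counted in the well; inactive means the rest.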

The experiment can be described thus: TOR branch reporter RPL19A-GFP response – cell-based, S. cerevisiae, third cherry pick, flow cytometry, confirmation (AID 504336).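 Further: median GFP fluorescence of all gated yeast cells by flow cytometry; ratio of well median fluorescence to plate mean of DMSO wells with DMSO = 100%.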 Conditions: S. cerevisiae RPL19A-GFP strain, 3 h, at 10 µM, active compounds read low. On the technique in general: In flow cytometry, cells or beads pass a laser one at a time.
For the compound `OCc1ccc(O)c2ncccc12`, the GFP response relative to DMSO was 101%.

With `O=C(O)c1ccccc1-c1ccccc1C(=O)Nc1ccc(-c2nc3cc(Cl)ccc3o2)cc1`, the GFP response relative to DMSO was 98.5%.

Turning to `COc1cccc(N/C=C/C(=O)c2ccc(Cl)cc2)c1`, the GFP response relative to DMSO is 101%.

As for `C/C(=N\NC(=O)c1cccc2ccccc12)c1cccnc1`, the GFP response relative to DMSO was 98.3%.

For `COC(=O)COc1c(Cl)cc(Cl)c2ccc(C)nc12`, the GFP response relative to DMSO was 105%.

As for `CC1=CN2C(=N)/C(=C/c3ccc(C)o3)C(=O)N=C2S1`, the GFP response relative to DMSO is 101%.

Turning to `Cc1nc(Nc2ccc(Br)cc2Br)c([N+](=O)[O-])c(=O)[nH]1`, the GFP response relative to DMSO was 100%.

In the case of `Nc1cccc2c1C(=O)c1ccc(Cl)cc1C2=O`, the GFP response relative to DMSO was 102%.

Turning to `CC(=O)C(CC(=O)N1CCCC1)C(=O)Nc1ccc(Cl)cc1` (configuration not stated), the GFP response relative to DMSO was 102%.

`O=C(/C=C/Nc1cccc(O)c1)c1ccccc1`: the GFP response relative to DMSO is 98.8%.

`C/C(=C\C(=O)c1ccc(Cl)cc1)Nc1ccc(Br)cc1`: the GFP response relative to DMSO was 100%.

On to `Cn1c(NCCCO)nc2c(c1=O)C1(CCCCC1)Cc1ccccc1-2`, for which the GFP response relative to DMSO was 102%.

Turning to `Nc1c(C(=O)O)ccc2c1C(=O)c1ccccc1C2=O`, the GFP response relative to DMSO was 101%.

Turning to `COc1ccccc1-c1cc(C(F)(F)F)nc(S(=O)(=O)CCCC(=O)NC(C)C)n1`, the GFP response relative to DMSO is 94.4% and 99.1%.

Regarding `C[n+]1cccc2cccc([O-])c21`, the GFP response relative to DMSO was 98.3%.

For `Cc1ccc(C(=O)Nc2nc(-c3ccccn3)cs2)o1`, the GFP response relative to DMSO is 99.3%.

Consider `COc1ccc(OC)c(N/C(C)=C/C(=O)c2ccccc2)c1`, for which the GFP response relative to DMSO is 103%.
